# Assay results published in PubChem BioAssay.
# Active and inactive are the calls of the source.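 How the source made its calls: active means inhibition above 20% together with a positive visual image hit; inconclusive means visual image hit but inhibition not above 20%; inactive means no visual image hit.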
# Test: inhibitors of TNFa-induced NFkB p65 translocation, primary screen, imaging, HUVEC, MLSMR starter and 10KST1 sets (AID 438);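 further: compound added about 3h40 before a 20 min TNFalpha stimulation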;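 on inhibition: signal is the nuclear over cytoplasmic p65 intensity ratio per well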
# Conditions: HUVEC TNFa-induced p65 nuclear translocation; cell count: measured here: nuclei count (cytotoxicity indicator), at 2.08 µM; inhibition: at 2 µM, stronger effect = higher value, 0% TNFa-plus-vehicle, 100% no-TNFa wells
SMILES,inhibition,cell count
CCCOC(=O)/C(C(N)=NCc1ccccc1)=C(\O)OCCC,4.4% (inactive),488
CC(=O)N1CCN(c2ccc(NC(=O)c3ccc(C(C)(C)C)cc3)cc2)CC1,7.3% (inactive),816
OC(CN1CCOCC1)Cn1c(-c2cccc(Cl)c2)nc2ccccc21 (configuration not stated),-2.9% (inactive),500
CCN(CC)C(=O)C1CCC(CNS(=O)(=O)c2cccc3cccnc23)CC1 (configuration not stated),4.4% (inactive),787
CN(C)Cc1cn(CCC(=O)O)c2ccccc12,5.3% (inactive),331
CC(NS(=O)(=O)c1ccc(OCC(=O)N2CCOCC2)c(Cl)c1)c1ccccc1 (configuration not stated),-6.5% (inactive),338
CCOc1ccc2nc(N3CCC(C(=O)N4CCN(C5CCCCC5)CC4)CC3)sc2c1,-0.8% (inactive),594
O=C(O)CSC1CC(=O)N(c2ccc(Cl)c(Cl)c2)C1=O (configuration not stated),-2.8% (inactive),754
CCN(C(C)=O)c1nnc(CSc2nc3ccccc3s2)s1,-15.2% (inactive),531
O=C(CNCCC1=CCCCC1)Nc1ccccc1N1CCCCC1,-56.1% (inactive),531
COCC(C)NC(=O)CCS(=O)(=O)c1nc(-c2ccc(OC)cc2)cc(C(F)(F)F)n1 (configuration not stated),7.9% (inactive),638
CSc1ccccc1NC(=O)C1CCCO1 (configuration not stated),4.5% (inactive),842
O=C(CN(Cc1ccc(F)cc1)C(=O)Cn1nnc2ccccc21)NCC1CCCO1 (configuration not stated),-6.8% (inactive),438
O=C(CSc1nnc(-c2ccccc2)o1)N1CCc2ccccc2C1,-4.2% (inactive),400
CCn1c(-c2cc(Br)ccc2O)n[nH]c1=S,-3.8% (inactive),623
CCOC(=O)c1ccc(NS(=O)C23CC4CC(CC(C4)C2)C3)cc1 (configuration not stated),-1.1% (inactive),406
O=C1CCC(c2ccccc2)N1C(=O)c1cccnc1 (configuration not stated),-17.3% (inactive),565
CC1Cc2nc(SCC(N)=O)n(Cc3ccccc3)c(=O)c2S1 (configuration not stated),-14% (inactive),633
CCC(=O)Nc1cc(C)c(NC(=O)C23CC4CC(CC(C4)C2)C3)cn1,5.2% (inactive),391
O=C(c1ccc(Br)o1)N(Cc1ccccc1)c1ccccn1,-5.9% (inactive),386
CCN1C(=O)/C(=C2\C=Cc3ccccc3N2CC)OC1=S,-8% (inactive),695
COc1ccc(C)cc1S(=O)(=O)N(C)CC(=O)Nc1ccc2c(c1)OCCO2,-8.1% (inactive),489
O=C(NC1CCCCC1)c1nc2c(nnn2Cc2ccccc2Cl)c(=O)[nH]1,8.8% (inactive),584
O=C(NCCN1CCOCC1)c1ccc2c(c1)N(Cc1ccccc1F)C(=O)CS2,5.8% (inactive),591
CN(C(=O)C1CCOC1)c1nnc(-c2cccnc2)s1 (configuration not stated),-12.4% (inactive),745
c1ccc(-c2nc3nonc3c3nc4ccccc4n23)cc1,-12.4% (inactive),333
